# Measured values from the supplement of paper PMC6555819.
# Assays:
# Assay in all cases: PBM binding z-score (relative to random genomic background probes); higher = stronger binding; sequences stand for … in GC…GCGATTGACAGCGTAGAATGAAGG
# [1] = tested on: PPARg:RXRa DBDmut IVT, anti-RXR (DBD mutation: RXRa K156A/R161A, NR concentration 270 nM, RXRa partner concentration 90 nM)
# Summary of the method: (§1)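 Random background probes are the reference for binding z-scores. These scores derive from regression-normalized fluorescence on custom Agilent 4×180K protein-binding microarrays incubated 1 h with ligand-free nuclear receptor dimers. Binding was detected with antibodies against each partner (one per run).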
# [2] = tested on: PPARg:RXRa IVT, anti-PPARg (NR concentration 270 nM, RXRa partner concentration 90 nM)
# Summary of the method: as §1
# [3] = tested on: PPARg DBDmut:RXRa IVT, anti-PPARg (DBD mutation: PPARg1 K132A/R137A, NR concentration 270 nM, RXRa partner concentration 90 nM)
# Summary of the method: as §1
# [4] = tested on: PPARg DBDmut IVT, anti-PPARg (DBD mutation: PPARg1 K132A/R137A, NR concentration 270 nM)
# Summary of the method: as §1
# [5] = tested on: PPARg homodimer (NR concentration 180 nM)
# Summary of the method: as §1
# [6] = tested on: PXR:RXRa (NR concentration 270 nM, RXRa partner concentration 90 nM)
# Summary of the method: as §1
# [7] = tested on: PXR homodimer (NR concentration 270 nM)
# Summary of the method: as §1
# [8] = tested on: RARa:RXR (NR concentration 270 nM, RXRa partner concentration 90 nM)
# Summary of the method: as §1
# [9] = tested on: RARa homodimer (NR concentration 270 nM)
# Summary of the method: as §1
# [10] = tested on: RARb:RXRa (NR concentration 270 nM, RXRa partner concentration 90 nM)
# Summary of the method: as §1
# [11] = tested on: RARb homodimer (NR concentration 270 nM)
# Summary of the method: as §1
# [12] = tested on: RARg:RXRa (NR concentration 270 nM, RXRa partner concentration 90 nM)
# Summary of the method: as §1
# [13] = tested on: RARg homodimer (NR concentration 270 nM)
# Summary of the method: as §1
# [14] = tested on: RXRa DBDmut IVT, anti-RXR (DBD mutation: RXRa K156A/R161A, NR concentration 90 nM)
# Summary of the method: as §1
# [15] = tested on: RXRa homodimer (NR concentration 180 nM)
# Summary of the method: as §1
# [16] = tested on: THRa:RXRa (NR concentration 90 nM, RXRa partner concentration 90 nM)
# Summary of the method: as §1
# [17] = tested on: THRa homodimer (NR concentration 90 nM)
# Summary of the method: as §1
# [18] = tested on: VDR:RXRa (NR concentration 270 nM, RXRa partner concentration 90 nM)
# Summary of the method: as §1
# [19] = tested on: VDR homodimer (NR concentration 270 nM)
# Summary of the method: as §1
Sequence,PBM binding z-score [1],PBM binding z-score [2],PBM binding z-score [3],PBM binding z-score [4],PBM binding z-score [5],PBM binding z-score [6],PBM binding z-score [7],PBM binding z-score [8],PBM binding z-score [9],PBM binding z-score [10],PBM binding z-score [11],PBM binding z-score [12],PBM binding z-score [13],PBM binding z-score [14],PBM binding z-score [15],PBM binding z-score [16],PBM binding z-score [17],PBM binding z-score [18],PBM binding z-score [19]
TAGCCTAAGTCATTGGGCCAGTATAGTACGCATC,-0.775,-0.00957,-0.0162,-1.02,-0.452,-0.441,-0.814,-0.394,-0.564,0.068,-0.447,0.191,0.0194,-0.879,0.156,-0.214,-0.958,-0.202,-0.312
ATATGTAGGTTACATCCGGGTCATTCCGGCTATG,7.45,7.39,4.71,3.42,2.43,3.36,1.56,3.56,0.832,2.14,2.71,3.56,2.07,1.21,2.92,3.61,2.3,3.88,2.99
CCAGACAGGTGAGAAGGTTACTCAGCCTCGATTA,0.947,1.04,-0.652,-0.801,1.03,0.441,0.133,1.23,0.46,1.36,1.63,1.67,1.13,0.518,1,0.657,0.115,0.635,0.152
TCGCGTAGGTTACCAATGGGGCATTCAGCTTTCT,1.28,0.245,-1.11,-0.793,-0.721,0.0701,-1.03,0.355,-1.2,1.05,0.809,1.42,0.306,0.302,0.572,0.107,-0.509,0.236,-0.338
AGTCAAAGTTCATATAGGTAACGTAAGATATGCT,0.943,3.97,1.58,0.96,2.46,4.96,5,3.57,1.52,4.69,3.55,5.1,5.32,4.83,4.41,2.28,-0.342,4.4,5.14
ACTATTAGTTGACTTAAGGCAACCGATACGACGC,0.219,0.392,0.915,1.11,0.0202,0.21,-0.0343,1.43,0.466,0.296,0.11,0.623,0.592,0.8,0.347,2.4,0.592,0.358,0.124
TCATATAGGCAAATGCTAGGTGAAAGTCCGATCT,2.29,0.809,0.452,0.623,0.286,0.34,0.108,0.528,0.507,0.0925,0.285,0.0737,0.0347,1.15,0.445,0.84,0.227,0.571,-0.285
CGTCCAAGGTCAATGCTAGGTCCGTGAAAGCATT,2.99,3.02,0.341,-0.534,3.68,3.8,0.579,4.21,1.32,4.91,3.83,5.71,5.7,3.67,4.55,3.82,2.12,3.86,2.96
GGAACGAGGGCAAGTTGATATCAGAGTTTGATGG,3.98,2.65,0.634,0.177,0.61,0.864,0.655,0.687,-0.152,2.57,1.7,1.66,2.58,2.63,0.916,1.46,0.151,1.42,2.21
ATCTCTAGGTAACACTCAGTTCAGTGAAGAACGC,3.97,2.95,1.8,2.07,1.13,1.94,2.42,1.13,1.39,1.06,1.27,0.926,0.875,1.05,0.63,1.64,1.38,1.97,2.25
GTACCAAGGTGAATAGGCCGTTGATGAGTAGGCG,1.64,2.14,-0.316,-0.431,0.326,0.0653,-0.287,0.238,0.218,1.36,0.865,0.98,0.694,-0.306,0.633,1.16,0.224,-0.0408,-0.141
ATCGAAAGGTCGAAGAGGTGAGTATACACCGTTT,-0.0174,1.75,0.444,0.332,1.01,2.82,0.5,3.46,0.27,3.62,2.74,4.11,4.08,0.936,4.41,2.73,-0.077,4.47,0.745
ATCTCTAGGTAAAGTTTAGTGAAAGATCGATAGA,2.35,1.77,1.78,1.51,0.509,0.187,0.339,-0.0938,1.15,0.584,0.401,0.251,0.558,0.303,0.0525,0.362,0.126,0.28,0.236
CGTCGAAGTTCAACTAAGGTAACGTAAAGCACGC,-0.101,0.723,0.00916,0.194,1.47,4.23,2.7,3.02,0.757,3.74,2.89,3.53,3.67,3.86,2.69,4.97,2.11,3.43,2.88
CCTACTGGGCCATTCAGAGGTCATTGAACATATG,4.56,4.39,0.0817,-0.464,3.64,5.2,3.45,5.13,1.15,3.23,4.05,4.74,3.46,1.03,4.17,3.33,1.65,4.16,4.01
ACTATTGGTTGAGACGAGGGCAACCGATAGGTTG,-0.0898,0.516,0.379,0.283,0.821,1.5,0.199,1.1,0.274,1.07,1.15,0.833,0.715,0.116,0.596,2.69,0.731,0.873,1.02
CTTACTGGGCCAAAAAGGTCATTGATGCCGATAA,6.06,5.95,2.51,1.61,4.12,5.01,4.11,5.16,1.79,4.03,4.5,4.8,4.65,1.08,5.37,3.21,0.313,4.92,2.72
TCTTGTAGACCAAGCAGGTTAAGAAAGCCTGAGT,1.69,0.677,-0.0357,-0.21,-0.226,0.504,0.118,0.56,-0.3,0.219,0.377,0.0625,-0.186,0.787,0.346,0.395,-0.407,0.582,0.173
ACTATCAGGCCAAGTTTGGGTCACTCAAACAAAG,0.297,1.51,1.26,0.453,1,0.896,0.251,1.83,-0.177,2.12,2.56,2.71,2.11,0.348,0.935,2.93,1.81,1.01,0.829
TGAAGGAGGTTATAAGATCAGGGAACGTTGCAAA,-0.131,0.876,0.728,0.392,0.374,0.292,0.19,0.993,0.904,0.905,0.457,1.11,0.942,-0.654,1.56,0.689,0.0287,0.323,0.219
CCGACTGTGGCAGAAAGGTTACCATACCATCCGG,0.332,0.812,-0.741,-1.03,0.662,0.984,-0.427,1.47,-0.0301,1.45,1.82,1.02,0.761,-0.111,1.47,0.958,-0.0743,0.378,-0.259
ATATGCAGGTTACATCCGGGTCATTCAGGCTATG,3.86,4.01,0.813,1.04,1.59,3.71,1.94,3.45,0.262,2.34,2.86,4.04,2.1,0.784,3.53,3.97,2.19,4.47,2.77
TCATATAGGTAAACAGGTGAAAGTACGTAAGTTA,4.97,4.72,2.79,1.19,1.65,0.938,0.715,1.22,1.42,0.779,0.897,0.775,0.637,1.58,1.31,0.952,0.331,1.48,0.523
CGTCCAAGGTCAAAGGTAAGTGAAGAGATGACGG,3.99,4.46,0.556,-0.194,2.19,4.69,0.799,5.9,0.423,5.23,4.06,6.23,6.89,3.8,7.74,3.91,1.96,4.55,2.48
GCATCTAGGTAATACAAGGTGAAAGTCCGATTGT,4.35,3.42,0.512,0.835,0.218,0.368,-0.443,0.737,-0.154,0.5,0.893,0.422,0.244,-0.0985,0.576,3.63,1.22,0.32,-0.188
TCTAGTAGGTTAGGGGCATTCAGAATGGCGTCGA,4.9,4.09,0.212,0.421,1.07,0.642,0.791,0.791,0.549,1.35,1.31,0.656,0.586,1.42,0.98,1.03,0.797,1.04,1.39
TCATATAGGAAAAAGGTGAAAGTCGGTGTGGTAA,2.92,1.79,1.1,0.104,1.49,0.859,0.327,1.63,1.43,1.57,1.66,0.803,0.339,1.88,1.5,1.11,0.221,1.21,0.152
CTTACTGGGCCATCAGGTCATTGATATCAACGTT,6.66,6.83,2.49,2.61,1.66,1.94,0.966,2.45,0.185,2.26,2.78,2.32,2.54,0.956,1.33,3.24,3.08,1.91,1.94
AGAATGAGGGTATACGTAGATCAGGGAAGAAAGT,2.6,0.629,0.622,0.525,0.231,0.14,0.655,0.0305,-0.0376,0.267,0.451,0.26,0.277,0.799,0.262,0.252,0.0652,0.239,0.45
TCGAGTAGGTTACCAATGCGGCATTCAGCTTTCT,3.59,2.67,-0.407,-1.16,-0.385,-0.209,-1.01,-0.26,-0.774,0.646,-0.23,0.0889,0.12,0.365,0.498,-0.131,-0.859,-0.196,-0.937
